This is a sample that favours compounds with a hit; in the whole collection about 2.9% have one here.
ZTA counter: ZTA (EBV) inhibition in EBNA-1 counter-screen. P03206. ZTA-DNA binding, fluorescence polarization. inhibition, % at 11 µM. actives 0.15% (n = 320,000). AID 2234; in the data active means inhibition above about 33%
Target sequence (P03206 whole entry, looked up): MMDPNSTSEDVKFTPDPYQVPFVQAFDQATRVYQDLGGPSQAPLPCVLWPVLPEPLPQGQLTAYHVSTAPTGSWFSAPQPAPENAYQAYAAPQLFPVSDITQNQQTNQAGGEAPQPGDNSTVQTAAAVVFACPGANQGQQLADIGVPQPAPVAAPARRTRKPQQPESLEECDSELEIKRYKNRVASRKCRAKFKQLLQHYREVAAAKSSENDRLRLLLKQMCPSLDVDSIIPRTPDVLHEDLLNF
PAFAH2 FP inh: PAFAH2 (human) inhibition; Q99487; recombinant PAFAH2, FP-rhodamine activity probe, fluorescence polarization; inhibition, % at 3.39 µM; actives 0.99% (n = 340,000); AID 492956;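 active means inhibition above the mean over all tested compounds plus 3 SD, cut at about 30% in these data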;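 further: inhibitors block probe labeling of enzyme so polarization drops; 0% = enzyme with DMSO and 100% = wells lacking PAFAH2 protein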
PAFAH1B2 FP inh: blocks human PAF acetylhydrolase 1b catalytic subunit 2; P68402; recombinant PAFAH1B2, FP-rhodamine activity probe, fluorescence polarization; inhibition, % at 3.39 µM; actives 1.2% (n = 340,000); AID 492953;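 active means inhibition above the mean of all tested compounds plus 3 SD, cut at about 24% in these data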;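 further: 0% = enzyme with DMSO and 100% = wells lacking PAFAH1B2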
Target sequence (P68402 whole entry, looked up): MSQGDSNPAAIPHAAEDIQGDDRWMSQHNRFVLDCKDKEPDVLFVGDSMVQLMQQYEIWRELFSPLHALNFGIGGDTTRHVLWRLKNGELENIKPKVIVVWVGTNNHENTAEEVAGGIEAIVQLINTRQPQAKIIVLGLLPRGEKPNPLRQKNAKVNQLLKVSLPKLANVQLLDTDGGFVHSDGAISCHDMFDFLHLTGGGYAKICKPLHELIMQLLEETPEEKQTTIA
PAFAH1B3 FP inh: inhibitors of human PAFAH1B3 | Q15102 | AID 492972 | actives 0.28% (n = 340,000) | recombinant PAFAH1B3, FP-rhodamine probe, fluorescence polarization | inhibition, % at 3.39 µM;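 active means inhibition above the screen-wide average of all tested compounds plus 3 SD, cut at about 25% in these data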;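 further: 0% = enzyme with DMSO only and 100% = wells lacking PAFAH1B3 protein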
Target sequence (Q15102 whole entry, looked up): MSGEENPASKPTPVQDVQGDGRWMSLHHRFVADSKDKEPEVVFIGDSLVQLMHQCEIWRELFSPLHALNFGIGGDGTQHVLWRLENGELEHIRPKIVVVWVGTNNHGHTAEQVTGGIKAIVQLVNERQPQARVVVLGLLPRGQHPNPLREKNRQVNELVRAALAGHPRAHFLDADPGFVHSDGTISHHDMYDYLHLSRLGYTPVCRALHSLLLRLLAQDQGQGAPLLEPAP
EBNA-1 inhibitor: blocks EBNA-1 binding to DNA. inhibition, % at 14.8 µM. AID 1950. actives 0.34% (n = 300,000). EBNA-1 DNA binding, fluorescence polarization; in the data active means inhibition above about 28%
rCAG binder: binds r(CAG) RNA repeats. AID 651821. r(CAG) RNA repeat, TO-PRO-1 dye displacement fluorescence. inhibition, % at 3 µM. actives 1.3% (n = 370,000);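 active means inhibition above the plate cutoff, the mean of all test compounds on that plate plus 3 SD, cut at about 35% in these data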;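 further: 0% = DMSO alone and 100% = 100 µM mitoxantrone as full dye displacement; higher means more dye released from RNA so lower well fluorescence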
PAFAH2 confirm: confirmation of human PAFAH2 inhibitors. inhibition, % at 3.39 µM. recombinant PAFAH2, FP-rhodamine activity probe, fluorescence polarization. shares compounds with PAFAH2 FP inh. actives 65% (n = 2,300);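 active means mean inhibition over three repeats above a set limit taken from the earlier primary screen, cut at about 30% in these data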;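 further: inhibitor blocks binding of rhodamine activity probe so polarization falls; 0% = enzyme with DMSO and 100% = wells lacking PAFAH2 protein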
Active calls of the source: *; nt = no result shown; + = active, no number.

SMILES	ZTA counter	PAFAH2 FP inh	PAFAH1B2 FP inh	PAFAH1B3 FP inh	EBNA-1 inhibitor	rCAG binder	PAFAH2 confirm
Cc1cc(/C=C2\SC(N)=NC2=O)c(C)n1-c1ccccc1	-3.0	48.6*	0.2	-4.0	11.0	20.6	32.8*
COc1cccc(/C=C2\CC3(OC(=O)C4CCCCC4)CCCN2C3)c1 (stereo not drawn)	nt	nt	nt	nt	nt	2.3	nt
CCOc1cc(/C=C2/C(=N)N3N=C(C)SC3=NC2=O)ccc1OS(=O)(=O)c1ccc(C)cc1	-1.0	-9.8	3.4	4.8	0.0	12.1	nt
O=C(Nc1ccc(-c2csc(Nc3ccc(Cl)cc3)n2)cc1)c1cc([N+](=O)[O-])cc(C(F)(F)F)c1	-6.4	20.4	10.6	16.0	10.7	29.5	nt
O=C(COC(=O)c1cccc(S(=O)(=O)N2CCCCCC2)c1)Nc1ccccc1	nt	65.6*	-0.8	4.6	nt	1.6	60.5*
c1ccc(Cn2cc(CCOCc3ccccn3)c3ccccc32)cc1	nt	nt	nt	nt	nt	6.8	nt
CCn1c(CSc2nc3ccccc3s2)nnc1SCC(=O)c1ccc(O)c(O)c1	5.5	49.7*	7.1	11.5	6.1	27.7	23.1
Fc1cccc(Cl)c1CN1CCN(c2ncc(Cc3ccccc3)cn2)CC1	nt	nt	nt	nt	nt	-0.5	nt
CC(C)(C)C(=O)OC/C(N)=N/OC(=O)c1ccccc1	-5.7	43.9*	3.8	12.2	0.2	-2.0	71.4*
Cc1csc(Sc2ccc(C(=O)OCC(=O)Nc3ccc(F)cc3[N+](=O)[O-])cc2[N+](=O)[O-])n1	10.8	33.5*	-0.1	6.2	-0.8	-2.1	17.6
CCOC(=O)C1CCCN(S(=O)(=O)c2ccc3c4c2CC(=O)N4CC(C)S3)C1 (stereo not drawn)	4.2	34.7*	-2.7	3.5	8.6	6.5	17.7
CCCC[C@@H]1C=C(C(=O)O)[C@H](c2ccc(C)cc2)N1S(=O)(=O)c1ccc(C)cc1	nt	15.3	2.4	3.3	nt	31.6	nt
O=C(COC(=O)c1ccc2ncsc2c1)Nc1ccccc1Br	-21.8	62.7*	-0.2	5.8	nt	4.3	43.0*
Cc1ccc(C(=O)ONc2ccc(N=NC(=O)c3ccccc3O)cc2)cc1	2.5	44.6*	6.3	9.8	-12.8	7.0	22.0
Cc1cc(NC(=O)Nc2cccc(F)c2)n(-c2ccccc2)n1	nt	nt	nt	nt	nt	6.5	nt
CCc1ccccc1NC(=O)COC(=O)C1C2CC3OC(=O)C1C3C2 (stereo not drawn)	-5.5	39.6*	1.5	5.3	-5.8	1.0	30.8*
O=C(CCc1ccccc1)N=C1SC2CS(=O)(=O)CC2N1c1cccc(F)c1 (stereo not drawn)	-12.1	3.7	7.5	16.2	-6.4	0.6	nt
CCOC(=O)c1c(CC(C)C)csc1/N=C/C1C(=O)CCCC1=O	16.6	33.4*	13.5	-1.5	2.7	1.6	25.1
CCOC(=O)c1c(NC(=O)C2C3C=CC(C3)C2C(=O)O)sc2c1CCC(C)C2 (stereo not drawn)	21.0	-2.5	7.1	3.8	4.5	33.8	nt
CCCCCCOC(=O)c1ccc(N)cc1	3.4	67.6*	11.5	-3.8	-9.0	4.5	61.1*
CCOc1ncccc1C(=O)OCC(=O)NC1CCCCCC1	nt	84.1*	3.5	-2.0	nt	-11.1	79.0*
O=C(COC(=O)/C=C/c1ccc(S(=O)(=O)N2CCOCC2)cc1)NC1CCCCCCC1	15.6	53.1*	-1.5	-2.6	0.1	-2.7	31.6*
COc1ccccc1Cc1c(-c2ccc(C)cc2)nc2ccc(C)cn12	nt	nt	nt	nt	nt	4.8	nt
O=C(NC1CCCCN(Cc2ccc(Cl)cc2)C1=O)c1cc(-c2ccccc2)no1 (stereo not drawn)	nt	nt	nt	nt	nt	5.0	nt
O=C(COC(=O)/C=C/c1ccc(S(=O)(=O)N2CCOCC2)cc1)NCc1ccccc1	4.4	49.2*	0.2	1.6	-7.7	-2.5	30.2*
SMILES	ZTA counter	PAFAH2 FP inh	PAFAH1B2 FP inh	PAFAH1B3 FP inh	EBNA-1 inhibitor	rCAG binder	PAFAH2 confirm
CCOC(=O)c1nccnc1C(=O)Nc1cccc(C(F)(F)F)c1	3.5	-5.4	1.1	0.0	-7.5	-4.7	nt
O=c1cc(-c2ccccc2F)nc(-c2ccccc2F)o1	-10.4	6.1	2.6	6.8	2.0	3.1	nt
O=C1C=CC(=O)N1c1ccccc1N1C(=O)C=CC1=O	nt	-6.3	2.4	5.7	nt	4.0	nt
Cc1cccc(NC(=O)COC(=O)CC2CCCC2)c1C	nt	52.4*	5.4	-3.3	nt	-9.4	37.8*
CN(C)CCNC(=O)c1cccc(-c2cccc3nncn23)c1	nt	nt	nt	nt	nt	3.6	nt
COc1ccc(-n2c(Cc3cccs3)nnc2SCC(=O)Nc2ccc(OCc3ccccc3)cc2)cc1	nt	nt	nt	nt	nt	12.0	nt
Oc1ccccc1/C=N/NC(=S)NC1CC2CC1C1C=CCC21 (stereo not drawn)	1.4	51.5*	12.7	20.3	-13.1	12.4	14.2
Cc1ccc(C)c(NC(=O)CN(C)C(=O)c2cc(-c3cccs3)nn2-c2ccccc2)c1	6.7	32.7*	8.3	0.7	5.5	0.0	-0.1
CCOC(=O)c1cccc(NC(=O)COc2ccc([N+](=O)[O-])cc2)c1	9.5	-0.4	-2.0	-1.2	-1.6	3.4	nt
O=C(COC(=O)c1ccc(Br)cc1)NCc1ccccc1	1.7	31.3*	1.1	8.4	1.8	-4.4	24.5
Cc1ccc(NS(=O)(=O)c2cc(C(=O)O)ccc2Cl)c(C)c1	19.0	54.0*	18.0	1.5	-5.6	7.1	2.8
COC(=O)c1cc(COC(=O)c2ccc(OC)c(S(=O)(=O)N3CCCC3)c2)oc1C	nt	40.8*	2.1	8.2	nt	-0.4	23.1
COc1ccc(C(=O)NCC(=O)OCC(=O)NC23CC4CC(CC(C4)C2)C3)cc1	nt	58.0*	6.6	3.0	nt	-3.1	44.2*
O=C(COC(=O)/C=C/c1ccc(OC(F)F)cc1)NC1CCCC1	-6.3	69.9*	-0.2	6.7	nt	2.3	74.2*
CCCCNC(=O)C(NC(=O)c1ccc2ccccc2c1)C(=O)c1ccccc1 (stereo not drawn)	nt	nt	nt	nt	nt	3.1	nt
COc1cc(SC)ccc1C(=O)OCC(=O)NCC(C)C	-9.7	44.7*	1.7	12.6	2.7	-1.5	27.9
C=CCNC(=S)NNC(=O)c1ccc(=O)n(Cc2ccc(Cl)cc2Cl)c1	-18.6	4.4	9.7	-3.6	-0.2	7.6	nt
CCCCn1c(NC(C)=O)c(C#N)c2nc3ccccc3nc21	-10.3	3.9	4.6	4.1	3.5	10.7	nt
CCCC(=O)Nc1ccc(C(=O)n2ccc(C)n2)cc1	-5.2	48.9*	3.9	-1.7	7.7	-1.7	40.7*
CCN(c1ccc(OC)cc1)S(=O)(=O)c1nnc(NC(=O)COc2ccc(C)cc2)s1	7.5	-2.7	7.0	5.6	-3.5	nt	nt

From PubChem BioAssay
